Source: PubChem (Paczesny and Yang Labs, IUPUI and University of Michigan)
This is one part of a sample in which hits are shown more often than they occur.
ST2 inh: inhibitors of human ST2 (IL1RL1) binding to IL-33, primary screen, biochemical, AlphaLISA; Interleukin-1 receptor-like 1 (Homo sapiens), Q01638; AlphaLISA ST2-Fc/biotin-IL-33 interaction, 1 h; inhibition, % for hits at 17 µM; hit rate 2.3% among 78,000; AID 1259354, 2018; in the data active = inhibition above about 30%
Target sequence (Q01638 whole entry, looked up): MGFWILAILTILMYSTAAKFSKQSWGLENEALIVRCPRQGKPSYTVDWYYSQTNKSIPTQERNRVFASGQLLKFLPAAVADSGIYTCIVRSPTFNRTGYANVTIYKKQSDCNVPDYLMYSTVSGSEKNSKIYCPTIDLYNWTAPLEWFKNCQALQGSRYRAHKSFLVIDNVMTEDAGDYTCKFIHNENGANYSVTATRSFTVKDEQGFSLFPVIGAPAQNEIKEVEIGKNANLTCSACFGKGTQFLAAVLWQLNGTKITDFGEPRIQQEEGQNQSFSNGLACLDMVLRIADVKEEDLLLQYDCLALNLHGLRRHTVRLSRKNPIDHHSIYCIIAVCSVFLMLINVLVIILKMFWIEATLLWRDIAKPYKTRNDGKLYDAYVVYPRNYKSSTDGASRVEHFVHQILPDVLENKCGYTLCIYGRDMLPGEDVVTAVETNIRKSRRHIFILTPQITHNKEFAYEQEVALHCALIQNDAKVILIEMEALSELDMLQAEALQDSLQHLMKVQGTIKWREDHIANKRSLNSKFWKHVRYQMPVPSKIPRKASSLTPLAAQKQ
Numbers without * were called inactive; i = inactive; ! = not confirmed by another sample.

SMILES	ST2 inh
COc1ccccc1NC(=O)Nc1cccc2cccnc12	i
O=S(=O)(Cc1noc([C@@H]2C[C@@H](O)CN2CC2CC2)n1)c1ccc(F)cc1	i
Cc1ccc(CNC(=O)CCS(=O)(=O)c2cccc3nsnc23)o1	i
COc1ccc(C(N)=O)cc1-c1ccc(F)c(CO)c1	i
O=C(CSc1nc2c(c(=O)n1-c1ccc(Cl)cc1)SCC2)Nc1cccc(Cl)c1	i
CN(C)c1ccc(NC(=O)CCC(=O)O)cc1	51.0%*
CCOc1ccccc1CNC(=O)C(C)N1C(=O)COc2ccc(C)cc21 (configuration not stated)	i
COc1ccc(/C=C2/C(=O)N(c3ccc(Cl)c(Cl)c3)N=C2C)cc1[N+](=O)[O-]	i
CCC(C)NC(=O)c1ccc2c(c1)N(Cc1cc(C)ccc1C)C(=O)CS2 (configuration not stated)	i
CC1(C)C(c2ccccc2)=[N+]([O-])C(c2ccc(F)cc2)N1O (configuration not stated)	i
O=C(Nc1ccccc1)N[C@H]1C[C@H]2C(=O)NC[C@@H](CCC(=O)N3CCN(c4ccccn4)CC3)N2C1	i
CC(C)c1ccc(NC(=O)c2ccco2)cc1	i
O=C(NCCc1nc2ccccc2s1)c1cn2c(n1)CNCC2	i
Cc1ccc2oc(/C=C/c3nc4cc(C)ccc4o3)nc2c1	i
COC(=O)c1c(NC(=O)COc2ccc(C(C)(C)C)cc2)sc2c1CCC2	i
COc1cc(C(Nc2cc(C)ccn2)c2ccc3cccnc3c2O)ccc1O (configuration not stated)	i
FC(F)(F)c1cc(-c2cccs2)nc(NCC2CCCO2)n1 (configuration not stated)	i
COc1ccc(Nc2cc(C)nc(Nc3ccc(NC(=O)c4ccc(F)cc4)cc3)n2)cc1	i
Brc1ccc(C(N2CCOCC2)N2CCOCC2)cc1	i
CC(=O)NC1=NC(=O)/C(=C/c2cc3c(cc2Br)OCO3)S1	i
COC(=O)c1c(NC(=O)c2ccc(F)cc2)sc2c1CCN(C(C)C)C2	i
Cc1ccc2nc(SCC(=O)c3ccc4c(c3)OCO4)[nH]c2c1	i
CCN(CC)S(=O)(=O)c1ccc(NC(=O)C2CCCCC2)cc1	i
Cc1cccc(OCC(=O)Nc2ccc(N3CCCC3)cc2)c1C	66.0%*
O=S(=O)(Nc1cc(Cl)c(O)c(Br)c1)c1ccc(Cl)cc1	i
SMILES	ST2 inh
Cc1ccc(NC(=O)COc2ccc(C)cc2)cc1	i
CNc1ccccc1[N+](=O)[O-]	i
CC1=NN(c2ccc(Br)cc2)C(=O)/C1=C\c1ccc(N(C)C)c([N+](=O)[O-])c1	i
CN(C(=O)N1CCN(C(=O)N(C)c2ccccc2)CC1)c1ccccc1	i
CCCCOc1ccc(OC(=O)c2sc3ncn(CCC)c(=O)c3c2C)cc1	i
Cc1ccccc1NC1=CC(=NS(=O)(=O)c2ccc(F)cc2)c2ccccc2C1=O	77.0%*
Cc1ccc(N2CN=C3SCC(=O)N3C2)cc1C	37.0%*
CCOC(=O)C1(Cc2ccccc2C)CCCN(C(=O)CCc2cnccn2)C1 (configuration not stated)	i
CCOc1cc2c(cc1OCC)C(c1ccc(OC)c(OC)c1)OC(=O)C2 (configuration not stated)	i
Cc1cc(NC(=O)/C=C\c2ccc3c(c2)OCO3)nc2c1c(=O)oc1ccccc12	43.0%*
CCOc1ccc(-n2c(SCc3ccc(F)cc3)nc3c(c2=O)SCC3)cc1	i
COCC(NC(=O)c1sc(C)nc1C)c1ccnn1C (configuration not stated)	i
Cc1csc(=Nc2ccccc2)n1CC(=O)c1ccc(Cl)cc1	36.0%*
COc1ccc(N=c2scc(-c3ccc4c(c3)OCCO4)n2CCO)cc1	32.0%*
COc1ccc(NC(=O)c2oc3ccccc3c2NC(=O)C2CCCC2)cc1	i
CCn1cnnc1CN(C)Cc1nc(-c2cc(OC)ccc2F)oc1C	i
CC(=O)c1ccccc1-c1cccc(C(=O)NC(C)C)c1	i
Cc1cccc(N=C2c3ccccc3-c3ncccc32)c1	41.0%*
CCC(Sc1nncn1C)C(=O)Nc1nnc(C)s1 (configuration not stated)	i
CCN(CC)CCNC(=O)CSc1cc(=O)n(C)c2cc(Cl)ccc12	i
CC(=O)c1ccc(Oc2ccc(N)cc2)cc1	i
Cc1ncc(CC(=O)N2CCOC(C(F)(F)F)C2)c(=O)[nH]1 (configuration not stated)	i
CC(=O)N1CCC(N2CCC[C@H]2c2nc(-c3ccnc(NS(C)(=O)=O)c3)no2)CC1	i
O=C(NCc1cccnc1N1CCOCC1)c1ccc(Cl)s1	i
O=c1oc2cc(O)ccc2cc1-c1nc(-c2ccc3ccccc3c2)cs1	i
SMILES	ST2 inh
Cn1c(CN2C[C@H](O)C[C@H]2c2nc(-c3ccccc3)no2)nc2ccccc21	i
Cc1ccccc1C(=O)Nc1sc2c(c1C(=O)N(C)C)CCCCC2	i
O=[N+]([O-])c1cc(C=Nc2c(-c3ccco3)nc3ccccn23)c(Cl)cc1Cl	44.0%*
O=C1S/C(=C\c2ccc(Cl)cc2Cl)C(=O)N1CN1CCOCC1	i
COc1cccc(Cn2c(CNS(=O)(=O)c3ccc(C(C)C)cc3)nc3cccnc32)c1	i
CCOc1ccc(C(=O)Nc2ccc(C)c(OCc3cc(=O)n4cccc(C)c4n3)c2)cc1	i
NC(=O)c1ccccc1NC(=O)CCC1CCCCC1	i
CCN(CC)C(=NS(=O)(=O)c1ccc(C)cc1)c1ccc(F)cc1	i
CC(C)(C)n1cnc2cc(NCc3ccccn3)ccc21	i
COc1ccc(-n2ncc3c(NCc4ccccc4Cl)ncnc32)cc1	i
O=C(CCCc1cccs1)N1[C@H]2CCNC[C@@H]1CC2	i
N#Cc1c(-n2ncnc2-c2ccc3c(c2)OCO3)sc2c1CCCCC2	35.0%*!
CCC(=O)Nc1ccc(-c2nc3ncccc3o2)cc1	i
COc1ccc2cc3cc(C(=O)N4CCN(c5cccc(Cl)c5)CC4)oc3nc2c1	i
CCC(C(=O)Nc1ccccc1C(N)=O)c1ccccc1 (configuration not stated)	i
Cc1ccc(-c2noc(CCC(=O)N3CCCCCC3)n2)cc1	i
Cc1ccc(-c2csc(C(N)=O)c2)c2cccnc12	i
C=CCN(Cc1ccccc1C)C(=O)c1ccc2c(c1)ncn2CCO	i
Cc1nn(C(=O)C2CC2)c(C)c1Sc1ccccc1	i
O=C1NN(c2ccc(Br)cc2)C(=O)/C1=C\c1cccn1-c1ccc([N+](=O)[O-])cc1	33.0%*
O=C(O)c1cccc(N2C(=O)C3C4C=CC(O4)C3C2=O)c1 (configuration not stated)	i
Cc1ccc(S(=O)(=O)NCc2nc3cccnc3n2Cc2ccccc2Cl)cc1C	i
Oc1oc(-c2ccccc2F)nc1C=Nc1ccc(Cl)cn1	32.0%*
COc1ccc(S(=O)(=O)Nc2ccc(-c3csc(C)n3)cc2)cc1	i
CCC(=O)Nc1nc2c(s1)C(=O)CC(C)(C)C2	i
Cc1c(C(=O)NCCC2CN(C)CCO2)cnn1-c1ccccn1 (configuration not stated)	i
Cc1cc(C)n(-c2cccc3cccnc23)n1	i
COc1cc(/C=C2/C(=O)N(c3ccc(Cl)c(Cl)c3)N=C2C)cc(OC)c1O	35.0%*
